Cardio protect = modulators protecting cardiomyocytes from myocardial damage; H9c2 cardiomyocytes, H2O2 injury protection, ATPLite, 2 h; protection from H2O2 cell death, % at 20 µM; 360,000 compounds, 0.63% hits;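 active means compounds giving at least 50% protection of heart cells from peroxide-induced death in the single-dose screen, raw or plate-pattern-corrected value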
FAS TE block = blocks the thioesterase domain of human fatty acid synthase | P49327 | recombinant FAS-TE, OMFH fluorogenic substrate, fluorescence endpoint | inhibition, % at 15 µM | 360,000 compounds, 0.67% hits | AID 602261;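 active means compounds whose normalised, plate-corrected inhibition of enzyme fluorescence in the single-dose primary screen is 50% or more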
CRFR2-BP ag = agonists of human CRF-binding protein/CRF-R2 receptor complex | activation, % at 13.2 µM | HEK293 CRF-R2/CRF-BP, calcium dye fluorescence (FLIPR); percent of saturating CRF peptide response | 350,000 compounds, 0.46% hits;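 active means activation of at least 50%, plus an integration ratio under a set limit after plate pattern correction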
PfG6PD inh = PfG6PD (Plasmodium falciparum) enzyme inhibition. PfGluPho enzyme, NADPH resazurin-diaphorase fluorescence. 350,000 compounds, 0.78% hits. AID 504690. inhibition, % at 20 µM;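 active means inhibition reaching at least a set limit at 20 µM in the primary screen, cut at about 59% in these data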
aDG glyco up = alpha-DG glycosylation activation; Pro5-aDG cells, alpha-DG glycosylation AlphaScreen (IIH6); 0% Pro5, 100% B10-LARGE cell signal; AID 624168; activation, % at 10 µM; 360,000 compounds, 0.22% hits;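 active means activation of at least 8% versus controls, or a plate z-score of at least 8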;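 further: Pro5 are CHO cells carrying HIG-tagged alpha-DG that lacks glycosylation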
CRFBP-R2 block = CRF-BP/CRF-R2 complex antagonism; HEK293 CRF-R2/CRF-BP, CRF-induced calcium fluorescence; inhibition, % at 11.8 µM; 350,000 compounds, 0.59% hits; AID 588475;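 active means inhibition of the ligand-induced calcium signal above about 50% at the single tested concentration, limit read from the data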
Hits are given with their value; 0 = inactive; - = not tested or not shown. Most compounds without a hit are left out; they make up all but 3.2% or so of the library.

SMILES | Cardio protect | FAS TE block | CRFR2-BP ag | PfG6PD inh | aDG glyco up | CRFBP-R2 block
N#C/C(=C\c1c(N2CCOCC2)nc2ccccn2c1=O)S(=O)(=O)c1ccccc1 | 0 | 0 | 0 | 0 | 0 | 0
O=C(CCC(=O)N1CCSc2ccccc21)NCCc1ccccc1 | 0 | 0 | 0 | 0 | 0 | 0
CC1Cc2ccccc2N1C(=O)COC(=O)c1n[nH]c(=O)c2ccccc12 (stereo unspecified) | 54 | 0 | 0 | 0 | 0 | 0
O=S(=O)(c1cccc2nsnc12)N1CCc2ccccc2C1 | 0 | 0 | 0 | 0 | 0 | 52
COC1CCCN(C(=O)c2cccc(OC3CCN(S(C)(=O)=O)CC3)c2)C1 (stereo unspecified) | 0 | 0 | 0 | 0 | 0 | 0
COc1ccnc(CSC(N)=Nc2ccc(F)cc2)c1 | 0 | 0 | 0 | 0 | 0 | 86.4
CCN(CC(=O)NC(C)C)Cc1nc2sc3c(c2c(=O)[nH]1)CCC3 | 63.8 | 0 | 0 | 0 | 0 | 0
O=C(O)C1CC(=O)N(CCOc2ccccc2)C1 (stereo unspecified) | 0 | 0 | 0 | 0 | 0 | 63
CN(C)c1ccc(/C=C(\C#N)c2ccccc2)cc1 | 0 | 0 | 0 | 0 | 0 | 0
COC(=O)[C@]1(CC(C)C)N[C@H](c2ccc(-c3ccc(Cl)c(Cl)c3)cc2)[C@@H]2C(=O)N(C)C(=O)[C@@H]21 | 0 | 60.6 | 0 | 0 | 0 | 0
c1ccc2c(c1)CCN(c1nc3ccccc3n3cnnc13)C2 | 58.5 | 0 | 0 | 0 | 0 | 0
O=c1[nH][nH]c(=S)n1C1CCCCC1 | - | - | 0 | 95.2 | - | 0
c1ccc(N2CCOCC2)c(Nc2nc3ccccc3n3cnnc23)c1 | 81.0 | 0 | 0 | 0 | 0 | 0
COc1ccc([N+](=O)[O-])cc1/C=N/NC(=O)Cc1ccccc1 | 0 | 0 | 0 | 0 | 0 | 0
Cc1cccc(/N=C/c2c(O)cc(C)oc2=O)n1 | 0 | 0 | 0 | 0 | 0 | 0
CCOc1ccc(-n2c(O)c(/C=N/NC(=O)C3COc4ccccc4O3)c3ccccc3c2=O)cc1 (stereo unspecified) | 55.7 | 0 | 0 | 0 | 0 | 0
Cc1coc2c1C(=O)C(=O)c1c-2ccc2c(C)cccc12 | 0 | 74.3 | 0 | 63.7 | 0 | 0
COc1cc(OC)cc(C(=O)NC2CC3CCC(C2)N3Cc2ccco2)c1 (stereo unspecified) | 0 | 0 | 0 | 0 | 0 | 58.2
CCN1/C(=C/c2ccc3cc(C)ccc3[n+]2CC)Sc2cc(C)c(C)cc21 | 0 | 0 | 183.8 | 0 | 0 | 0
CC(=O)c1cccc(NC(=O)C(C)OC(=O)CCc2nc3ccccc3c(=O)[nH]2)c1 (stereo unspecified) | 52 | 0 | 0 | 0 | 0 | 0
Cc1onc(-c2c(Cl)cccc2Cl)c1C(=O)N=C(N)N1CC(C)OC(C)C1 (stereo unspecified) | 0 | 0 | 0 | 0 | 0 | 0
Cc1nc(NCc2ccc(S(N)(=O)=O)cc2)c2c(C)c(C)sc2n1 | 0 | 0 | 0 | 0 | 0 | 0
O=c1[nH]cnc2c1ncn2[C@@H]1O[C@H](COS(=O)(=O)O)[C@@H](O)[C@H]1O | 0 | 0 | 0 | 0 | 0 | 0
C=C1CCN(C(C(=O)OC)C(C)C)S(=O)(=O)c2ccccc21 (stereo unspecified) | 0 | 0 | 0 | 0 | 0 | 0
Cc1ccc(NC(=O)c2ccc(S(=O)(=O)NCc3cccnc3)cc2)c(C)c1 | 0 | 0 | 0 | 0 | 0 | 0
SMILES | Cardio protect | FAS TE block | CRFR2-BP ag | PfG6PD inh | aDG glyco up | CRFBP-R2 block
CCN(CC)c1ccc(/C=C(\C#N)C(N)=S)cc1 | 0 | 0 | 72.1 | 0 | 0 | 0
CCCCN(CC)CCCNC(=S)Nc1ccc2nc3n(c(=O)c2c1)CCCCC3 | 0 | 0 | 0 | 0 | 0 | 0
C#CCOCCOCCOCCNc1nc(N2CCN(C(=O)CCCCCCCCCCNC(=O)Cn3cc(C[C@@H](C)O)nn3)CC2)nc(N2CCN(C(=O)CCCCCCCCCCNC(=O)[C@H](CCCCN)n3cc(C[C@@H](C)CC)nn3)CC2)n1 | 0 | 0 | 0 | 0 | 0 | 0
Cc1ccc(C=C(C#N)C(=O)c2ccccc2)cc1 | 0 | 0 | - | - | 0 | -
COc1ccccc1NC(=O)CCSc1nnnn1C | 0 | 0 | 120.8 | 0 | 0 | 0
COc1cc(OC)cc(C(=O)NC(C(=O)Nc2ccc3c(c2)OCO3)C(C)C)c1 (stereo unspecified) | 0 | 0 | 0 | 0 | 0 | 0
COc1ccc(NC(=O)N2C[C@H]3CON(C)[C@H]3C[C@H]2c2ccc(N3CCCCC3)cc2)cc1 | 0 | 0 | - | - | 0 | -
O=C(COC(=O)c1ccccc1SCC(=O)NC1CCS(=O)(=O)C1)NC1CCS(=O)(=O)C1 (stereo unspecified) | 0 | 0 | 0 | 0 | 0 | 0
O=c1[nH]c2ccccc2c2ccc(Cl)cc12 | 0 | 0 | 0 | 0 | 0 | 0
CCCCNC(=O)CCn1c(=O)c2ccccc2n(Cc2ccccc2C)c1=O | 0 | 0 | 0 | 0 | 0 | 64.9
NS(=O)(=O)c1cccc(NC(=O)COC(=O)CC2CC3CCC2C3)c1 (stereo unspecified) | 0 | 0 | 0 | 0 | 0 | 0
CC(C)(C)c1ccc(-c2nnc(NC(=O)c3ccccc3)s2)cc1 | 0 | 0 | 0 | 0 | 0 | 0
O=c1[nH]c(CN2CCCC2)nc2sc3c(c12)CCC3 | 55.8 | 0 | 0 | 0 | 0 | 0
COc1cccc(C(=O)Nc2nnc(-c3ccc(Cl)cc3)o2)c1 | 67 | 0 | 0 | 0 | 0 | 0
O=C(CN1C(=O)NC2(CCCC2)C1=O)Nc1ccc(Cl)c(C(F)(F)F)c1 | 0 | 0 | 0 | 0 | 0 | 0
CCN1CCc2nc(N)sc2C1 | 0 | 0 | 0 | 62.0 | 0 | 0
O=C(/C=C/c1cccs1)NC(=S)NNC(=O)c1ccccc1O | 0 | 0 | 62.6 | 0 | 0 | 0
Cc1cc(NC(=O)CCSc2nc(-c3ccco3)cc(C(F)(F)F)n2)no1 | 0 | 0 | 0 | 0 | 0 | 91
CCC(C)NC(=O)Cn1cnc2sc(C)c(S(=O)(=O)N3CCCCC3)c2c1=O (stereo unspecified) | 0 | 0 | 0 | 0 | 0 | 62.1
COc1ccccc1CCc1nnc(CCC(=O)NC(C)Cn2nc(C)cc2C)o1 (stereo unspecified) | 0 | 0 | 0 | 0 | 0 | 0
O=C(O)CSc1nc2ccccc2s1 | 0 | 0 | 0 | 0 | 0 | 0
COc1cc([N+](=O)[O-])ccc1-c1ccc(/C=N\n2cnnc2)o1 | 0 | 0 | 0 | 0 | 0 | 0
COc1cccc(CN(c2ccccc2C(=O)O)S(=O)(=O)c2ccc(C)cc2)c1 | 0 | 0 | 0 | 0 | 0 | 0
O=C(Nc1nnc(-c2ccccc2)o1)c1ccc(Cl)cc1 | 0 | 0 | 54 | 0 | 0 | 73
CCNS(=O)(=O)c1cccc(C(=O)c2c(C)cc3ccccn23)c1 | 0 | 0 | 0 | 0 | 0 | 0
SMILES | Cardio protect | FAS TE block | CRFR2-BP ag | PfG6PD inh | aDG glyco up | CRFBP-R2 block
Cn1cccc1Cc1nnc(SCC(=O)N2CCN(c3ccccc3)CC2)n1-c1ccc(F)cc1 | 0 | 0 | 0 | 0 | 0 | 51.5
Cc1ccc(-c2nnnn2-c2ccc(C)cc2)cc1 | 0 | 0 | 0 | 0 | 0 | 0
C[C@H](CO)N1C[C@H](C)[C@@H](CN(C)C(=O)NC2CCCCC2)Oc2ccc(NC(=O)C3CCCCC3)cc2C1=O | 0 | 0 | 0 | 0 | 0 | 0
COc1ccc(/C=N/Nc2ccc(C(=O)O)cc2)cc1OC | 0 | 0 | 0 | 0 | 0 | 0
CCOc1ccc(NS(=O)(=O)c2ccc(C(=O)NCC3(N(C)C)CCCCC3)cc2)cc1 | 0 | 0 | 51.0 | 0 | 0 | 0
Cc1c(Cl)cnc(NC(=O)COC(=O)c2ccc([N+](=O)[O-])s2)c1Cl | 68 | 0 | 0 | 0 | 0 | 0

From PubChem BioAssay
